# Compound activity deposited in PubChem by several laboratories.
# CCHF vOTU inh-1 = CCHFV vOTU protease inhibitors, primary screen, biochemical, Pep-AMC substrate, fluorescence; 370,000 compounds, 0.55% hits; inhibition, % at 11.5 µM; note: 0% = vehicle wells with enzyme and 100% = no enzyme wells
# GDH-TPI inh = GDH-TPI coupling enzyme inhibitors, primary screen, artefact control for M. tuberculosis FBA inhibitor project, biochemical, absorbance, full deck | inhibition, % at 4.8 µM | GDH-TPI coupled enzyme counterscreen, NADH absorbance | 360,000 compounds, 1.2% hits | AID 588335, 2011;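 note: 0% = DMSO wells and 100% = wells lacking the enzyme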
# RecA splice inh = Mtb RecA intein splicing inhibitors, primary screen, biochemical, fluorescence, HTS | Protein RecA (Mycobacterium tuberculosis (strain ATCC 25618 / H37Rv)), P9WHJ3 | cell-free RecA intein splicing | inhibition, % (test concentration not listed) | 290,000 compounds, 0.75% hits; in the data active = inhibition above about 30%;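 note: 0% = vehicle wells and 100% = reference inhibitor control wells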
# Target sequence (P9WHJ3 whole entry, looked up, canonical isoform): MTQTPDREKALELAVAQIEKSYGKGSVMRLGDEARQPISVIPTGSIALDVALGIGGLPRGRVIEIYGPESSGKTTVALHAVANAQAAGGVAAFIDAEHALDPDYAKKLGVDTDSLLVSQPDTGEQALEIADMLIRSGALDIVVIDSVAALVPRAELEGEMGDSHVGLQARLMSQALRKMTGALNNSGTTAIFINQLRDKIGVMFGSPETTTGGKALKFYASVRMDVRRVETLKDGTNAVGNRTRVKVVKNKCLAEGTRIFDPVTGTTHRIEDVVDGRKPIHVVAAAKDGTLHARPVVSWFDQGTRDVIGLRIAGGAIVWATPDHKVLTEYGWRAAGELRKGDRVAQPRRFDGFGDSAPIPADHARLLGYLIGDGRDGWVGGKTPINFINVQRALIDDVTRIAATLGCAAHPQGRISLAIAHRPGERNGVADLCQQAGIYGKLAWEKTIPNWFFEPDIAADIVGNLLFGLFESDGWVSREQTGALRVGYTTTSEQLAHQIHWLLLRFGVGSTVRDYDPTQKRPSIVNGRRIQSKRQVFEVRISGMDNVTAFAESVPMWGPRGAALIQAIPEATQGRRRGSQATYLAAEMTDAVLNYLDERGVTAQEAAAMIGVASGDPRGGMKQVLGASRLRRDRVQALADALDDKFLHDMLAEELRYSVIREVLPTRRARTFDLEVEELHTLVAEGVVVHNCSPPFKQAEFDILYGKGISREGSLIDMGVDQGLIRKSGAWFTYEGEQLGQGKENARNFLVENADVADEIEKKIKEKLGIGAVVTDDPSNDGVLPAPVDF
# Mtb FBA inh = Mtb FBA enzyme inhibitors, primary screen, biochemical, fluorescence, strain H37Rv; Fructose-bisphosphate aldolase (Mycobacterium tuberculosis (strain ATCC 25618 / H37Rv)), …; purified M. tuberculosis FBA, fluorescence read-out; inhibition, % at 1 µM; 360,000 compounds, 2.3% hits; AID 588726, 2011; in the data active = inhibition above about 27%;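 note: 0% = vehicle and 100% = reference inhibitor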
# CCHF vOTU inh-2 = CCHFV vOTU protease inhibitors, confirmation, biochemical, Pep-AMC substrate, fluorescence. shares compounds with CCHF vOTU inh-1. Recombinant CCHFV vOTU. inhibition, % at 11.5 µM. 1,900 compounds, 17% hits. AID 686976, 2013
# Starred values were filed as active, the others as inactive; · = not tested or not shown. An excerpt weighted towards active compounds, which were near 4.2% of everything screened. Cut-off read from the data, not from the text of the source, unless noted: active = inhibition above about 30%; inactive = the rest.
SMILES,CCHF vOTU inh-1,GDH-TPI inh,RecA splice inh,Mtb FBA inh,CCHF vOTU inh-2
Cc1nc2c([nH]1)C1(CCN(Cc3ccccc3)CC1)C(C#N)=C(N)O2,40.2*,6.0,·,-0.1,-24.1
COc1cccc(OCc2nn3c(=O)c(-c4ccccc4)nnc3s2)c1,10.1,11.8,0.2,-1.1,·
Nc1nccc(/C=C/c2c(F)cccc2Cl)n1,-10.9,12.0,2.3,12.9,·
COCCCn1c(N)c(C(=O)Nc2sc3c(c2C(=O)OC)CCCC3)c2nc3ccccc3nc21,34.8*,-0.2,5.2,1.7,-22.7
NS(=O)(=O)c1ccc(Nc2ccc([N+](=O)[O-])c3nonc23)cc1,30.9*,17.7,14.3,-35.1,16.9
Cc1cc2nc(-c3ccc(Cl)cc3)c(Cc3ccsc3)n2c(C)c1Br,4.1,·,·,·,·
CCOC(=O)c1c(CN(C)C)n(C)c2c(O)c(N=NC(N)=O)c3ccc(Br)cc3c12,36.0*,1.3,-0.1,-6.8,12.7
CCOC(=O)COc1ccc(S(=O)(=O)N2CCN(c3ccc(OC)cc3)CC2)cc1,30.3*,-0.3,-1.1,7.6,-3.9
CC(=O)Nc1sc(N/N=C\c2cccc(Cl)c2)nc1-c1cccs1,-1.1,6.2,1.0,6.7,·
Cn1c(=O)[nH]c(=O)c2c1nc(N/N=C/c1cccnc1)n2Cc1ccc(Cl)cc1,-5.0,-1.5,·,2.3,·
O=C1c2ccccc2C(=O)C12OC2c1cccc2ccccc12 (stereo not given),86.5*,8.1,7.5,-3.5,48.0*
COc1ccc(/C=C/C(=O)OCC(=O)Nc2cccc(S(=O)(=O)NC3=NCCCCC3)c2)cc1,3.1,20.3,·,3.8,·
O=C(Nc1cccc(S(=O)(=O)N2CCOCC2)c1)C1CCN(S(=O)(=O)c2ccccc2)CC1,1.5,-3.8,·,1.0,·
O=C1CC(c2ccccc2)n2nc(N3C(=O)CCC3=O)nc2N1 (stereo not given),8.1,8.9,-0.4,2.9,·
COC(=O)[C@H](C)N(Cc1cn(Cc2ccccc2)nn1)S(=O)(=O)c1ccccc1Br,7.8,·,·,·,·
Nc1ccc(N(CCO)CCO)cc1,57.4*,3.3,63.1*,-1.6,26.8
CCC(c1ccc(O)cc1)C(CC)c1ccc(O)cc1 (stereo not given),0.6,3.4,·,-3.7,·
COc1ccc(C(=O)c2ccc(N3CCOCC3)c([N+](=O)[O-])c2)cc1,30.3*,3.8,-2.9,0.3,-5.0
CC(C)C[C@@H](COCc1cccc(C(F)(F)F)c1)N1CCN(C(=O)c2ccc(C(F)(F)F)cc2)CCC1=O,38.5*,·,·,·,16.2
O=C(O)c1[nH]c2ccccc2c1C(c1cc(Cl)cc([N+](=O)[O-])c1O)c1c(C(=O)O)[nH]c2ccccc12,45.9*,2.6,14.6,-5.0,26.2
O=C(CCCC(=O)N(CC(=O)NC1CCCC1)Cc1ccccc1)Nc1ccccn1,-11.7,-5.7,-0.5,-0.8,·
CCCc1nc2c(=O)n(C)c(=O)nc-2n(C)n1,113.2*,13.4,·,-3.7,93.5*
CC1=Nc2ccccc2/C1=C/c1sc(=S)n(-c2cccc(C(=O)O)c2)c1O,36.3*,16.6,6.3,-29.6,25.8
C=CC[C@@H](CC(=O)N(CCO)Cc1ccccc1)C(=O)N[C@H](COC(=O)[C@@H](CC=C)CC(=O)OC(C)(C)C)Cc1ccccc1,36.7*,4.5,·,-0.6,21.5
CCn1nc(NS(=O)(=O)c2ccccc2[N+](=O)[O-])c2cc3cccc(C)c3nc21,32.4*,1.7,-3.6,-6.2,5.1
SMILES,CCHF vOTU inh-1,GDH-TPI inh,RecA splice inh,Mtb FBA inh,CCHF vOTU inh-2
NS(=O)(=O)c1ccc(CCNC(=O)COC(=O)CCc2c[nH]c3ccccc23)cc1,3.7,7.9,·,-0.8,·
CCCCCCn1c(=O)n2n(c1=O)[C@@H]1CN(S(=O)(=O)c3ccc(C)cc3)C[C@]1(O)[C@@H](OC(=O)Nc1cccs1)C2,33.9*,1.4,·,0.0,-5.8
O=C(NCCO)OC1CC2CC1[C@H]1CCCCN1C2=O (stereo not given in full),0.8,·,·,·,·
Oc1ccccc1/C=N/Nc1nn[nH]n1,-11.7,7.5,-6.9,-2.2,·
CCN(C(=O)COC(=O)c1ccc[nH]c1=O)c1cccc2ccccc12,3.5,5.0,·,1.0,·
O=S1(=O)c2c(cccc2N2CCSCC2)Oc2ccccc2CN1Cc1cn(Cc2ccc(C(F)(F)F)cc2)nn1,8.9,·,·,·,·
O=C1C(=O)c2cccnc2-c2ncccc21,111.1*,·,·,-59.7,85.8*
CCCc1nc2c([nH]1)c(=O)n(C)c(=O)n2C,32.3*,-1.1,0.2,-1.0,-29.1
Cn1c2ccccc2c2cc(/C=C(\NC(=O)c3ccccc3)C(=O)O)ccc21,30.5*,35.3*,0.0,-3.1,-6.2
O=C(C(=O)c1cc(Br)ccc1O)c1cc(Br)ccc1O,24.7,12.4,·,-2.5,·
CCCCCN1CCCCC(NC(=O)C(C)(C)C)C1=O (stereo not given),2.4,·,·,·,·
COc1ccc(NC(=O)COc2cccc3c2CCN(C)C3=O)c(OC)c1,15.1,4.2,0.8,1.6,·
CC(/C=N/NC(=O)c1ccccc1F)=C\c1ccccc1,3.8,9.5,4.2,-1.4,·
CCCCn1c(N)c(N(CC(C)C)C(=O)CSCC(=O)Nc2cccc(C)c2)c(=O)[nH]c1=O,33.8*,-13.6,·,1.1,-20.6
COC(=O)C1CN(Cc2cn(Cc3ccc(OC)cc3)nn2)CCS(=O)(=O)N1Cc1ccc(Cl)cc1 (stereo not given),-2.6,·,·,·,·
COC(=O)[C@@]12C[C@@H](CC(=O)NCc3cccc(C(F)(F)F)c3)C(=O)N(Cc3cccc4ccccc34)C1=CCC(C)(C)C2,30.9*,·,·,·,1.3
O=C(Nc1scc(-c2ccc(F)cc2)c1C(=O)O)c1ccco1,31.3*,22.5,-1.4,-0.5,-6.4
CN(C(=O)COC(=O)c1ccc2ccccc2n1)C1CCCCC1,7.3,2.5,·,4.6,·
CC(OC(=O)CCN=C1NS(=O)(=O)c2ccccc21)C(=O)N(C)C1CCCCC1 (stereo not given),-2.9,-10.4,-0.4,0.9,·
S=C(NCc1ccccc1)Nc1cccc2ccccc12,8.5,5.9,2.2,8.0,·
COc1cccc(C(=O)NC2CC3CCCC(C2)N3CC(=O)Nc2ccccc2)c1 (stereo not given),-2.4,8.8,2.4,0.0,·
